Where “and” joins values, the source holds several entries; their conditions need not be identical. Identical values can stand only once. The panel holds about 79,000 compounds, 15% with a hit somewhere; the sample as a whole holds those more often. Some structures have more than one record in an assay (separate samples or runs), and their calls can disagree. Calls of active or inactive are those of the source. No stated cut-off is given here; in the data, active means growth inhibition above about 70%; inactive means the rest.
Key:
[1] = NCI Yeast Anticancer Drug Screen. Data for the rad52 strain (AID 147);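 further: 0% = growth of vehicle-treated control cultures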; details: S. cerevisiae rad52 mutant growth inhibition, stronger effect = higher value
Outline: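 Growth of repair-deficient yeast cells was compared between compound-treated and vehicle-treated cultures to give percent inhibition.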

[2] = NCI Yeast Anticancer Drug Screen. Data for the wt1 strain (AID 149);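 further: 0% = growth of vehicle-treated wt1 cultures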; details: S. cerevisiae wt1 strain (SPY 50644) growth inhibition, stronger effect = higher value
Outline: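 Yeast wt1 strain exposed to compounds; growth inhibition measured relative to vehicle-treated controls.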

[3] = NCI Yeast Anticancer Drug Screen. Data for the rad50EPP+ strain (AID 151);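 further: 0% = growth of vehicle-treated control cultures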; details: S. cerevisiae rad50 mutant strain, stronger effect = higher value
Outline: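 Measured: growth inhibition of rad50EPP+ yeast. Reference: vehicle-treated controls. Screen uses strains with defined genetic alterations in DNA damage repair or cell cycle control.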

[4] = NCI Yeast Anticancer Drug Screen. Data for the mgt1 strain (AID 153); details: S. cerevisiae mgt1 mutant growth inhibition, stronger effect = higher value
Outline: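 Compounds were applied to mgt1 mutant yeast, and growth was then compared against vehicle-treated control cultures to give percent inhibition.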

[5] = NCI Yeast Anticancer Drug Screen. Data for the mec2-1 strain (AID 157); details: S. cerevisiae mec2-1 strain, stronger effect = higher value
Outline: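 Compounds were applied to mec2-1 yeast cells. Their growth was then compared with that of vehicle-treated cultures to give growth inhibition.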

[6] = NCI Yeast Anticancer Drug Screen. Data for the rad14 strain (AID 159);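 further: 0% = growth of vehicle-treated control cultures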; details: S. cerevisiae rad14 strain growth inhibition, stronger effect = higher value
Outline: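 Yeast cells carrying a defined DNA-repair defect were exposed to compounds, and growth inhibition was calculated relative to vehicle-treated control cultures.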

[7] = NCI Yeast Anticancer Drug Screen. Data for the sgs1 mgt1 strain (AID 161);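 further: 0% = growth of cultures given vehicle only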; details: S. cerevisiae sgs1 mgt1 strain, stronger effect = higher value
Outline: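 Yeast cells carrying a defined DNA-repair defect were exposed to test compounds. Growth inhibition was measured relative to vehicle-treated controls.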

[8] = NCI Yeast Anticancer Drug Screen. Data for the cln2 rad14 strain (AID 165);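 further: 0% = growth equal to vehicle treated cultures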; details: S. cerevisiae cln2 rad14 strain, stronger effect = higher value
Outline: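 Strain: cln2 rad14 yeast, altered in cell cycle control and DNA damage repair. Read-out: growth inhibition vs vehicle.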

[9] = NCI Yeast Anticancer Drug Screen. Data for the bub3 strain (AID 167); details: S. cerevisiae bub3 mutant strain, stronger effect = higher value
Outline: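 Compounds were applied to a genetically altered yeast strain carrying a cell-cycle control defect. Growth inhibition was scored against vehicle-treated controls.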

[10] = NCI Yeast Anticancer Drug Screen. Data for the wt2 strain (AID 169);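 further: 0% = growth of vehicle-treated yeast cultures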; details: S. cerevisiae wt2 strain growth inhibition, stronger effect = higher value
Outline: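 Growth of compound-treated yeast is measured and expressed as inhibition relative to vehicle-only controls.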

[11] = NCI Yeast Anticancer Drug Screen. Data for the sgs1 strain (AID 173);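 further: 0% = growth of vehicle-only control cultures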; details: S. cerevisiae sgs1 mutant, stronger effect = higher value
Outline: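 Strain with an altered DNA repair or cell cycle pathway exposed to compound. Growth then measured. Value = inhibition versus vehicle control.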

[12] = NCI Yeast Anticancer Drug Screen. Data for the mlh1 rad18 strain (AID 175); details: S. cerevisiae mlh1 rad18 strain growth inhibition, stronger effect = higher value
Outline: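 A repair-deficient yeast strain is exposed to test compound, and growth is scored relative to vehicle-treated controls.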

[13] = NCI Yeast Anticancer Drug Screen. Data for the rad18 strain (AID 177); details: S. cerevisiae rad18 mutant growth inhibition, stronger effect = higher value
Outline: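 DNA-repair-defective yeast; compound treatment; growth inhibition scored against vehicle.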

[14] = NCI Yeast Anticancer Drug Screen. Data for the rad50 strain (AID 155);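 further: 0% = growth of vehicle-only cultures of the same strain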; details: S. cerevisiae rad50 strain growth inhibition, stronger effect = higher value
Outline: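 Yeast carrying a defined DNA repair defect were exposed to test compounds, and growth was compared with vehicle-treated controls to give percent inhibition.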

[15] = NCI Yeast Anticancer Drug Screen. Data for the CLN2oe strain (AID 163);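 further: 0% = growth of vehicle-only control cultures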; details: S. cerevisiae CLN2oe strain, stronger effect = higher value
Outline: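 Cells of an engineered yeast line with disturbed cell-cycle regulation are treated with compound. Inhibition of growth is then calculated relative to the vehicle-treated reference.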

[16] = NCI Yeast Anticancer Drug Screen. Data for the mlh1 strain (AID 171);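 further: 0% = growth of vehicle-treated control cultures of the same strain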; details: S. cerevisiae mlh1 strain growth inhibition, stronger effect = higher value
Outline: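 Test agents were incubated with yeast bearing a defined DNA damage repair or cell cycle control alteration; values are growth inhibition normalised to vehicle-treated cultures.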

[17] = at 5.0 µM (retest, dose inferred, filed as 0.5)
[18] = at 50.0 µM (retest, dose inferred, filed as 5.0)

Measured: growth inhibition

COC(=O)CC1CCc2c(ccc3ccccc23)C1(C)C(=O)OC (stereo not drawn)
active: [7]; [18] 80% | [9]; [18] 75% | [9]; at 100.0 µM 71% | [11]; at 100.0 µM 79%
inactive: [1]; at 1.2 µM -1% | [1]; at 3.7 µM 2% | [1]; at 11.0 µM 14% | [1]; at 33.0 µM 5% | [1]; at 100.0 µM 32% | [2]; at 1.2 µM -2% | [2]; at 3.7 µM -4% | [2]; at 11.0 µM 7% | [2]; at 33.0 µM -10% | [2]; at 100.0 µM -1% | [3]; at 1.2 µM 5% | [3]; at 3.7 µM 16% | [3]; at 11.0 µM 16% | [3]; at 33.0 µM 48% | [3]; at 100.0 µM 45% | [4]; at 1.2 µM -3% | [4]; at 3.7 µM 0% | [4]; at 11.0 µM -2% | [4]; at 33.0 µM 17% | [4]; at 100.0 µM 53% | [5]; at 1.2 µM -3% | [5]; at 3.7 µM -2% | [5]; [17] -5% | [5]; at 11.0 µM -2% | [5]; at 33.0 µM -7% | [5]; [18] 28% | [5]; at 50.0 µM -1.05% | [5]; at 100.0 µM 6% | [6]; at 1.2 µM -2% | [6]; at 3.7 µM 1% | [6]; at 11.0 µM 2% | [6]; at 33.0 µM -5% | [6]; at 100.0 µM 10% | [7]; [17] -2% | [7]; at 50.0 µM 66% | [8]; [17] -3% | [8]; [18] 11% | [8]; at 50.0 µM 1.4% | [9]; at 1.2 µM 3% | [9]; at 3.7 µM 2% | [9]; [17] 2% | [9]; at 11.0 µM 6% | [9]; at 33.0 µM 46% | [9]; at 50.0 µM 63.5% | [10]; at 1.2 µM 1% | [10]; at 3.7 µM -8% | [10]; at 11.0 µM -1% | [10]; at 33.0 µM -5% | [10]; at 100.0 µM 12% | [11]; at 1.2 µM -24% | [11]; at 3.7 µM -30% | [11]; at 11.0 µM -18% | [11]; at 33.0 µM 13% | [12]; [17] -3% | [12]; [18] 54% | [12]; at 50.0 µM 27.6% | [13]; at 1.2 µM -10% | [13]; at 3.7 µM -4% | [13]; at 11.0 µM -2% | [13]; at 33.0 µM -3% | [13]; at 100.0 µM 20%

C#CCN(Cc1ccc2nc(N)[nH]c(=O)c2c1)c1ccc(C(=O)NC(CCC(=O)O)C(=O)O)cc1 (stereo not drawn)
67% (inactive) and 82% (active): [14]; [18]
62% (inactive) and 82% (active): [7]; [18]
17% (inactive) and 78% (active): [8]; [18]
46% (inactive) and 78% (active): [12]; [18]
active: [1]; at 33.0 µM 73% | [1]; at 100.0 µM 88% | [14]; at 50.0 µM 77.5% and 72.5% | [14]; at 100.0 µM 89% | [5]; at 33.0 µM 89% | [5]; [18] 92% and 98% | [5]; at 50.0 µM 92% and 89.9% | [5]; at 100.0 µM 92% | [9]; [18] 71% and 96% | [11]; at 100.0 µM 75%
inactive: [1]; at 1.2 µM 19% | [1]; at 3.7 µM 29% | [1]; at 11.0 µM 28% | [2]; at 1.2 µM 2% | [2]; at 3.7 µM 9% | [2]; at 11.0 µM 15% | [2]; at 33.0 µM 17% | [2]; at 100.0 µM 43% | [3]; at 1.2 µM 27% | [3]; at 3.7 µM 37% | [3]; at 11.0 µM 44% | [3]; at 33.0 µM 29% | [3]; at 100.0 µM 41% | [4]; at 1.2 µM -29% | [4]; at 3.7 µM -23% | [4]; at 11.0 µM -27% | [4]; at 33.0 µM 17% | [4]; at 100.0 µM 34% | [14]; at 1.2 µM 26% | [14]; at 3.7 µM 29% | [14]; [17] 12% and 1% | [14]; at 11.0 µM 26% | [14]; at 33.0 µM 69% | [5]; at 1.2 µM -9% | [5]; at 3.7 µM -6% | [5]; [17] 4% and -6% | [5]; at 11.0 µM 17% | [7]; [17] 20% and 3% | [7]; at 50.0 µM 67.4% and 35.9% | [15]; at 1.2 µM 3% | [15]; at 3.7 µM 6% | [15]; at 11.0 µM -14% | [15]; at 33.0 µM 1% | [15]; at 100.0 µM 28% | [8]; [17] 0% and 14% | [8]; at 50.0 µM 30.1% and 16.3% | [9]; at 1.2 µM -6% | [9]; at 3.7 µM -8% | [9]; [17] 12% and -11% | [9]; at 11.0 µM -18% | [9]; at 33.0 µM 3% | [9]; at 50.0 µM 63.9% and 36.5% | [9]; at 100.0 µM 43% | [10]; at 1.2 µM -9% | [10]; at 3.7 µM -9% | [10]; at 11.0 µM 11% | [10]; at 33.0 µM 21% | [10]; at 100.0 µM 28% | [16]; at 1.2 µM 14% | [16]; at 3.7 µM 14% | [16]; at 11.0 µM 19% | [16]; at 33.0 µM 41% | [16]; at 100.0 µM 55% | [11]; at 1.2 µM 24% | [11]; at 3.7 µM 35% | [11]; at 11.0 µM 36% | [11]; at 33.0 µM 64% | [12]; [17] 5% and -8% | [12]; at 50.0 µM 35% and 20.6% | [13]; at 1.2 µM -2% | [13]; at 3.7 µM -23% | [13]; at 11.0 µM -26% | [13]; at 33.0 µM 33% | [13]; at 100.0 µM 65%

Source: PubChem BioAssay (NCI)
